Test results taken from PubChem BioAssay (Tox21).
Inconclusive results are not listed. Values without a mark were called inactive. Activity calls are given as the source filed them. Unless noted, the call rests on the fitted dose curve.

Test system: not listed separately
Assay: qHTS assay to identify small molecule agonists of the estrogen receptor alpha (ER-alpha) signaling pathway in the presence of an antagonist - cell viability counter screen (AID 1259386; active means well fitted cell-killing curve with a large enough effect in the repeat runs;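 further: cells exposed to compounds for 22 h at 37 °C before the viability read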; further: potency means the concentration at half of the fitted maximal effect)
Settings: VM7Luc4E2 viability, CellTiter-Fluor fluorescence, 22 h; series mostly up to 92.4 µM; activity change, negative = cytotoxicity: at the top concentration
Procedure, shortened: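 Fluorescent CellTiter-Fluor viability signal from VM7Luc4E2 cells, with the reagent added during the final hour of a 22hr compound exposure at 37C in the presence of 10.0nM ICI-182,780.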
Further: nearly all actives have a fitted effect of over 30% in size.
On the % scale 0 is the no-effect control and ±100 the full control effect.

SMILES | activity change, negative = cytotoxicity | Potency
Cc1nc2ccccc2s1 | -0.323% | 
CCOCCn1c(C2CCN(CCc3ccc(C(C)(C)C(=O)O)cc3)CC2)nc2ccccc21 | -0.257% [at 42.5 µM] | 
CC(=O)Nc1ccc(N)cc1 | -0.165% | 
CCC(=O)OC/C=C/c1ccccc1 |  | inactive
CN1CCN(c2c(F)cc3c(=O)c(C(=O)O)cn4c3c2OCN4C)CC1 | 0.0729% [at 19 µM] | 
CCC(C)=O | 2.23% | 
O=S(=O)(c1ccccc1)c1ccc(Cl)cc1 | 3.42% | 
CCn1nc(C)c2c1C(=O)NCC(c1ccc(O)cc1)=N2 | -0.0653% | 
CCc1nn(CCCN2CCN(c3cccc(Cl)c3)CC2)c(=O)n1CCOc1ccccc1 |  | 29.8 µM (active)
C[Si](NC1CCCCC1)(NC1CCCCC1)NC1CCCCC1 | -5.85% | 
CC(C)(C)C(=O)C(Oc1ccc(Cl)cc1)n1ccnc1 (stereo unspecified) | -3.87% [at 42.5 µM] | 
Cc1cc2nc3ccc(=[N+](C)C)cc-3sc2cc1N |  | 29.8 µM (active)
Nc1nc(Cl)nc2c1ncn2[C@@H]1O[C@H](CO)[C@@H](O)[C@@H]1F | 1.71% [at 42.5 µM] | 
CC(=O)OCC(=O)[C@H]1CC[C@H]2[C@@H]3CCC4=CC(=O)CC[C@]4(C)[C@H]3CC[C@]12C | 1.37% [at 42.5 µM] | 
Cc1cc(OI)c(C(C)C)cc1-c1cc(C(C)C)c(OI)cc1C | 3.18% [at 42.5 µM] | 

Target: Progesterone receptor (Homo sapiens) (UniProt P06401)
Sequence (P06401 whole entry, looked up): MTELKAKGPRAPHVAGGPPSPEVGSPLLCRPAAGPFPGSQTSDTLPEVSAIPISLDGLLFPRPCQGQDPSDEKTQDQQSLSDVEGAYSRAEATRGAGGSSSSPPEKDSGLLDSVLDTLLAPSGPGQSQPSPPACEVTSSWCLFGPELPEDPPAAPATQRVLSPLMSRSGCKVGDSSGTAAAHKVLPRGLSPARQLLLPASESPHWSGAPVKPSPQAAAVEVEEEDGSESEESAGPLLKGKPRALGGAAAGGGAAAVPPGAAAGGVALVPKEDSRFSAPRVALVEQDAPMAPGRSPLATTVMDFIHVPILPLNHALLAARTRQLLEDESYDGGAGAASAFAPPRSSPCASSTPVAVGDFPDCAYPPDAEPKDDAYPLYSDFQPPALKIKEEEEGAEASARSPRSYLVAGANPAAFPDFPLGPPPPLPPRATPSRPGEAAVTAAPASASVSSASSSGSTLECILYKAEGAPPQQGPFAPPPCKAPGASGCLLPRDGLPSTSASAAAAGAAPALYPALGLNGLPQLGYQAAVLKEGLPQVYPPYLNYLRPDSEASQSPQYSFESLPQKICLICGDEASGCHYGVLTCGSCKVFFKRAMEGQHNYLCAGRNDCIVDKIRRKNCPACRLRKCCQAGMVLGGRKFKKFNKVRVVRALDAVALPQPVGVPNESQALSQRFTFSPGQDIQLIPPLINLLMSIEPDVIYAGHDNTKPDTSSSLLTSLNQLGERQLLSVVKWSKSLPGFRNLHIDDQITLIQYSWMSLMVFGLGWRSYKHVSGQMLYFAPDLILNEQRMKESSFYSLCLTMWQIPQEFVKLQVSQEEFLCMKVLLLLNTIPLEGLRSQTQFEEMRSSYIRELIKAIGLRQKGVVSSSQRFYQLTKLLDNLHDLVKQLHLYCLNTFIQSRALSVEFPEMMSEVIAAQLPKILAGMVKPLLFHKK
Assay: qHTS assay to identify small molecule agonists of the progesterone receptor (PR) signaling pathway (AID 1346784)
Settings: PR-UAS-bla HEK293T, beta-lactamase FRET ratio, 16 h; series mostly up to 92.4 µM; activation: at the top concentration
Procedure, shortened: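 Using charcoal-stripped serum (2%) to limit endogenous steroids, PR-UAS-bla HEK 293T cells received compounds for 16 hr at 37C after 6 hr plating; beta-lactamase FRET fluorescence was recorded following 2 hr substrate loading at room temperature.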

SMILES | activation | Potency
CC(CCc1ccc2c(c1)OCO2)NN (stereo unspecified) | -1.46% [at 42.5 µM] | 
CC(C)c1nnc2ccc(-c3ocnc3-c3cc(F)ccc3F)cn12 | -3.81% | 
Cc1cc(S(=O)(=O)O)ccc1N=Nc1c(O)ccc2ccccc12 | -0.0069% | 
OC/C(Br)=C(\Br)CO | -0.0724% | 
CN1CCCN=C1/C=C/c1cccs1 | -0.256% [at 42.5 µM] | 
CC1(C)C(=O)N(Br)C(=O)N1Cl | 5.18% | 
CCC(C(=O)OCCOCCN(CC)CC)c1ccccc1 (stereo unspecified) | -1.42% [at 42.5 µM] | 
O=C(O)c1cccc(O)c1 | -2.83% | 
NC(=O)Nc1ccc(Cl)cc1 | -1.26% | 
O=C(O)c1ccc(CO)o1 | -1.93% | 
CCCCCCCCCCCC[N+](C)(C)CCCS(=O)(=O)[O-] | -3.04% | 
CCCOCCOCCO | -2.79% | 
Cc1cc(O)c2c(O)c3c(O)cccc3cc2c1 | 0.0588% [at 42.5 µM] | 
Cn1c(=O)c2c(ncn2CC(=O)O)n(C)c1=O | 0.537% [at 42.5 µM] | 
CC#N | 0.18% | 
CO[C@H]1O[C@H](CO)[C@@H](O)[C@H](O)[C@H]1O | 0.496% | 
CCOC(=O)C(C)Oc1ccc(Oc2nc3ccc(Cl)cc3o2)cc1 (stereo unspecified) | -0.709% | 
Cc1oncc1C(=O)Nc1ccc(C(F)(F)F)cc1 |  | inactive

SMILES | activation | Potency
CC1CN(c2cc3c(cc2F)c(=O)c(C(=O)O)cn3-c2ccc(F)cc2F)CCN1 (stereo unspecified) | -0.275% [at 8.39 µM] | 
COC(OC)(C(=O)c1ccccc1)c1ccccc1 | 0.927% | 
O=c1[nH]c2ccc(S(=O)CCN3CCC(Cc4ccc(F)cc4)CC3)cc2o1 (stereo unspecified) | 1.75% | 
Cc1nc2ccccc2s1 | -0.24% | 
CCOCCn1c(C2CCN(CCc3ccc(C(C)(C)C(=O)O)cc3)CC2)nc2ccccc21 | 2.49% [at 42.5 µM] | 
CC(=O)Nc1ccc(N)cc1 | 2.6% | 
CCC(=O)OC/C=C/c1ccccc1 |  | inactive
CN1CCN(c2c(F)cc3c(=O)c(C(=O)O)cn4c3c2OCN4C)CC1 | 1.06% [at 19 µM] | 
O=S(=O)(c1ccccc1)c1ccc(Cl)cc1 | 3.32% | 
O=C(CCC1CCN(Cc2ccccc2)CC1)c1ccc2c(c1)NCCCC2 | 0.983% [at 42.5 µM] | 
CCn1nc(C)c2c1C(=O)NCC(c1ccc(O)cc1)=N2 | -1.61% | 
CCc1nn(CCCN2CCN(c3cccc(Cl)c3)CC2)c(=O)n1CCOc1ccccc1 | -1.95% [at 42.5 µM] | 
C[Si](NC1CCCCC1)(NC1CCCCC1)NC1CCCCC1 | -3.5% | 
CC(C)(C)C(=O)C(Oc1ccc(Cl)cc1)n1ccnc1 (stereo unspecified) | 0.147% [at 42.5 µM] | 
CN(C)C(=O)Nc1ccc(Oc2ccc(Cl)cc2)cc1 | -2.99% | 
Nc1nc(Cl)nc2c1ncn2[C@@H]1O[C@H](CO)[C@@H](O)[C@@H]1F | -4.79% [at 42.5 µM] | 
CCOc1cc(N)c(Cl)cc1C(=O)NCC1CN(Cc2ccc(F)cc2)CCO1 (stereo unspecified) | -0.181% [at 42.5 µM] | 
Cc1cc(OI)c(C(C)C)cc1-c1cc(C(C)C)c(OI)cc1C | -0.726% [at 42.5 µM] | 
